Bioassay records as filed in PubChem.
In the library only some 13% were active in any assay of this set; here they are far more common.
USP17 block = human USP17-like deubiquitinase inhibition. A8MUK1. purified USP17, Ub-rhodamine cleavage fluorescence, 3 h. inhibition, % at 50 µM. 47,000 tested, 6.5% active. AID 1645855
USP10 block = blocks human USP10 ubiquitin-rhodamine cleavage | 47,000 tested, 1.1% active | inhibition, % at 20 µM | AID 1645856 | Q14694 | purified USP10, Ub-rhodamine fluorescence, 60 min
USP8 inh = blocks human USP8 ubiquitin-rhodamine cleavage | purified USP8, Ub-rhodamine cleavage fluorescence, 30 min | inhibition, % at 20 µM | 47,000 tested, 4.2% active
USP30 inh = blocks human USP30 ubiquitin-rhodamine cleavage | 47,000 tested, 5.3% active | purified USP30, Ub-rhodamine cleavage fluorescence | AID 1645860 | Q70CQ3 | inhibition, % at 25 µM
USP28 inh = blocks human USP28 ubiquitin-rhodamine cleavage. purified USP28, Ub-rhodamine cleavage fluorescence, 30 min. inhibition, % at 25 µM. 47,000 tested, 3% active
A number is an active result; 0 = inactive; - = no result given. Rule as the data show it: active = inhibition above about 30%; inactive = the rest.

SMILES | USP17 block | USP10 block | USP8 inh | USP30 inh | USP28 inh
Cc1ccc(-c2nc(SCC(=O)N3CCCC3)c3c(=O)n(C)c(=O)n(C)c3n2)cc1 | 0 | 0 | 0 | 39 | 0
CC(C)NC(=O)c1cc(-c2cnc(N3CCCC3)nc2)cn1CC1CC1 | 0 | 0 | 0 | 0 | 0
CN(C(=O)Cn1c(=O)n(-c2ccc(Cl)cc2)c(=O)c2c3c(sc21)CCCC3)C1CCCCC1 | 41 | 0 | 0 | 32 | 0
COc1ccccc1/C=C(\C(=O)N1CCN(c2ccccc2)CC1)c1ccccc1 | 0 | 0 | 0 | 35 | 0
Cc1noc(-c2ccnc(-n3cnc(C(=O)NCc4ccccc4C)c3)c2)n1 | 0 | 0 | 0 | 0 | 0
Cc1nc(C2CCCCN2)nc2c1CCCN2Cc1ccccn1 (stereo unspecified) | 0 | 0 | 0 | 0 | 0
Fc1cc2c(c(CSc3nnc4ccccn34)c1)OC(c1ccccc1)OC2 (stereo unspecified) | 0 | 0 | 49 | 0 | 0
COC(=O)Nc1cccn(Cc2c(Cl)cccc2Cl)c1=O | 88 | 50 | 93 | 52 | 88
COc1ccc(OCC(=O)Nc2cc(C)c(O)c(-c3nc4ccccc4o3)c2)cc1 | 0 | 0 | 0 | 0 | 0
CCOC(=O)N1CCN(S(=O)(=O)c2ccc(C(=O)Nc3ccc(S(N)(=O)=O)cc3)cc2)CC1 | 0 | 0 | 0 | 0 | 0
CCOc1ccc(NS(=O)(=O)c2ccc(NC(=O)Nc3ccccc3)cc2)cc1 | 0 | 34 | 45 | 83 | 49
CCOc1ccc(NC(=O)CSc2nc3n[nH]c(C)c3c(=N)n2-c2ccc(OC)cc2)cc1 | 0 | 0 | 0 | 52 | 0
COc1nc2c(c(-c3ccco3)c1C#N)Cc1cc(NC(C)=O)ccc1-2 | 38.7 | 0 | 65.8 | 0 | 0
COCc1cc(C)nc2sc3c(c12)NCN(c1ccc(C)c(Cl)c1)C3=O | 0 | 0 | 0 | 0 | 0
CCCCN1CC(C(=O)Nc2ccc(C(=O)Nc3ccc(F)c(Cl)c3)cc2)CC1=O (stereo unspecified) | 52 | 0 | 0 | 0 | 0
Cn1c(NC(=O)c2ccc(Cl)cc2Cl)c(-c2ccccn2)c(=O)c2ccccc21 | 0 | 0 | 0 | 0 | 0
CCc1cnc(N2CCC3(CC3C(=O)N(C)Cc3ccccn3)C2)nc1 (stereo unspecified) | 0 | 0 | 0 | 0 | 0
O=C(Cn1c(=O)n(Cc2ccc(C(=O)NCc3ccco3)cc2)c(=O)c2ccccc21)Nc1ccc2c(c1)OCCO2 | 81 | 41 | 74 | 48 | 58
COc1cc2c(cc1OC)-c1cc(Oc3ccc4cccnc4c3)nc(=O)n1CC2 | 49 | 0 | 35 | 0 | 0
COc1ccccc1C1CN2C(=O)N(c3ccccc3C)C(=O)[C@]2(C)c2[nH]c3ccccc3c21 (stereo partly specified) | 0 | 0 | 0 | 0 | 0
Oc1ccc2c3c1[C@@H](O)C1OC1[C@]31Oc3cccc4c3[C@](C=C[C@@H]4O)(O2)O1 (stereo partly specified) | 46.3 | 0 | 0 | 0 | 0
Cc1ccccc1NC(=O)Cn1c(C)nc2c(c1=O)CCN(Cc1ccccc1)C2 | 0 | 0 | 49 | 0 | 0
CN(Cc1ccccc1)C(=O)Cn1cnc2c(cnn2C)c1=O | 0 | 0 | 0 | 0 | 0
COc1cc(NC(=O)Cc2cn3ccccc3n2)cc(OC)c1 | 0 | 0 | 0 | 0 | 0
COc1ccc(CNC(=O)CN2C(=O)c3ccccc3C2c2c[nH]c3ccccc23)cc1 (stereo unspecified) | 0 | 0 | 0 | 0 | 0
SMILES | USP17 block | USP10 block | USP8 inh | USP30 inh | USP28 inh
CN(C(=O)C1(c2ccccc2)CC1)c1nc2c(s1)CCc1occc1-2 | 0 | 0 | 0 | 0 | 0
COc1cc2c(cc1OC)-c1cc(Oc3cccc(Cl)c3)nc(=O)n1CC2 | 0 | 0 | 0 | 0 | 0
COc1cccc(C2CCNc3ccccc3N2)c1 (stereo unspecified) | 36.0 | 0 | 74.0 | 0 | 0
O=C(NCc1ccccc1)c1cccc(Oc2nc(CN3CCCCC3)nc3sc4c(c23)CCC4)c1 | 0 | 0 | 0 | 0 | 0
CN(C1CCCCC1)S(=O)(=O)N1CCC2(CC1)CC2c1nc(-c2cccnc2)no1 (stereo unspecified) | 0 | 0 | 0 | 0 | 0
C=C(NC(=O)C(=C)NC(=O)c1csc(C2=N[C@@H]3c4csc(n4)[C@H]4NC(=O)c5csc(n5)[C@H]([C@](C)(O)[C@@H](C)O)NC(=O)[C@H]5CSC(=N5)/C(=C/C)NC(=O)C([C@@H](C)O)NC(=O)c5csc(n5)C3(CC2)NC(=O)[C@H](C)NC(=O)C(=C)NC(=O)[C@H](C)NC(=O)C([C@@H](C)CC)N[C@@H]2C=Cc3c(C(C)O)cc(nc3[C@H]2O)C(=O)OC4C)n1)C(N)=O (stereo partly specified) | 54.3 | 0 | 0 | 0 | 0
Cc1nn(CC(=O)NCc2ccccc2F)c2ccccc12 | 51.2 | 0 | 0 | 0 | 0
Cc1cnnn1-c1ccc(C(=O)Nc2ccc(Cl)cc2)cc1 | 45 | 0 | 0 | 58 | 50
Cc1cccc(C(=O)Nc2ccc(NC(=O)COc3ccccc3Cl)cc2)c1 | 0 | 0 | 67 | 0 | 0
Cc1nc(N2CCCC2)cc(N2CCN(C(=O)c3cccs3)CC2)n1 | 0 | 0 | 0 | 0 | 0
COCCNC(=O)Cn1c(=O)n(Cc2ccc(C(=O)NCc3ccc(C)cc3)cc2)c(=O)c2ccccc21 | 77.2 | 0 | 0 | 90.3 | 84.5
Cc1cc(OCC(=O)Nc2ccccc2C)nc(N2CCCCCC2)n1 | 0 | 0 | 0 | 36 | 0
O=C(NCc1ccc(Cl)cc1)c1noc2c1CCc1sccc1-2 | 0 | 0 | 75 | 0 | 0
COc1ccccc1NC(=O)NC1CCN(c2ccccc2)C1=O (stereo unspecified) | 0 | 0 | 0 | 0 | 0
COc1ccc(NC(=O)COc2cccc(-c3noc(-c4ccco4)n3)c2)cc1 | 0 | 0 | 0 | 0 | 0
OCCNc1nc(-c2ccccc2)nc2c1oc1ccccc12 | 60 | 0 | 0 | 71 | 0
Cc1c(C)n(-c2ccccc2)c2ncn(CC(=O)N(C)Cc3ccccc3)c(=O)c12 | 53 | 0 | 0 | 0 | 0
O=C(O)CCC(=O)Nc1cccc(-c2nnc(-c3ccccc3)o2)c1 | 0 | 0 | 0 | 33.0 | 0
COc1ccc(CNC(=O)Cn2c(=O)[nH]c3c(-c4ccccc4F)c[nH]c3c2=O)cc1 | 0 | 0 | 87 | 0 | 0
CCOC(=O)N1CCN(C(=O)c2ccc(Cn3c(=O)[nH]c4cc(OC)c(OC)cc4c3=O)cc2)CC1 | 0 | 0 | 0 | 0 | 0
COCCN1C(=O)c2ccccc2C(C(=O)N2CCC(C)CC2)C1c1cccs1 (stereo unspecified) | 0 | 0 | 0 | 0 | 0
CC12CCN(CC3CCCCC3)CCN1C(=O)N(Cc1ccccn1)C2=O (stereo unspecified) | 0 | 0 | 0 | 0 | 0
Cc1ccc(CNC(=O)CCCn2c(=O)c3sccc3n(CC(=O)Nc3cc(Cl)ccc3C)c2=O)cc1 | 74 | 0 | 0 | 0 | 55
COCCN1C(=O)c2ccccc2C(C(=O)Nc2cccnc2Cl)C1c1cccs1 (stereo unspecified) | 0 | 0 | 0 | 0 | 0
CC1[C@@H]2[C@@H](C(=O)N3CCOCC3)C[C@H](CN1C(=O)c1cccc(N3CCOCC3)c1)N2C (stereo partly specified) | 0 | 0 | 0 | 0 | 0
SMILES | USP17 block | USP10 block | USP8 inh | USP30 inh | USP28 inh
COc1ccc(Cl)cc1NC(=O)CC(NCc1ccccc1)C(=O)O (stereo unspecified) | 0 | 0 | 0 | 0 | 0
CCOc1cc(CN2CCCC(c3ncc(Cl)cc3S(C)(=O)=O)C2)ccc1O (stereo unspecified) | 0 | 0 | 0 | 0 | 0
CCOc1cc(CN2CCCC2c2cccc(F)c2)ccc1OCC(N)=O (stereo unspecified) | 0 | 0 | 0 | 0 | 0
Cc1nn(-c2ccccc2)c2[nH]c(=O)c(CNCc3ccccc3Cl)cc12 | 0 | 0 | 72 | 0 | 0
CCc1ccccc1OCCOCCN1CCN(C)CC1 | 0 | 0 | 0 | 0 | 0
Cc1nn(-c2ccc(Cl)cc2)c2[nH]c(=O)c(CNCC3CCCO3)cc12 (stereo unspecified) | 0 | 0 | 86 | 0 | 0
COc1ccc(OC)c(NC(=O)CSc2nc(C)nc3c2oc2ccccc23)c1 | 61 | 0 | 0 | 0 | 0
